Measurements as given in PubChem BioAssay (NCATS).
Inconclusive results are not listed. A call without a number means that no potency is given here. Activity calls are given as the source filed them. The call rests on the fitted dose curve; in most records, active means well fitted curve in the direction sought with a large enough effect; inconclusive means small, poorly fitted or top-dose-only effect, or another doubt; inactive means no such curve, though single readings can be large; an effect the other way counts as inactive or inconclusive.

Legend:
[1] = qHTS assay for measurement of the activity of small molecule inhibitors on Zika virus induced Caspase-3 activity in human iPSC derived neural progenitor cells (hNPCs) (AID 1224857); further: nearly all actives have a fitted effect of over 65% in size
How it was run: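 Quantitative HTS format: human iPSC neural progenitors, 1 h compound pretreatment, ZIKV 2 FFU/cell for 6 h at 37 C. Percent inhibition derived from luminescent caspase-3/7 signal between uninfected and infected controls.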

[2] = qHTS assay for measurement of the activity of small molecule inhibitors on Zika virus induced Caspase-3 activity in human astrocytoma cells (AID 1224859)
How it was run: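 Readout is luminescence from Caspase-Glo 3/7 added after a 6 h ZIKV infection (2 FFU/cell) of compound-pretreated (1 h) SNB-19 cells; data expressed as % inhibition versus uninfected and infected wells.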

[3] = qHTS assay to identify small molecule inhibitors of chordoma cells - UCH-1 (AID 1259355); further: nearly all actives have a fitted effect of over 55% in size
How it was run: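 Luminescent ATP read-out (CellTiter-Glo, 30min at room temperature) measured viability of UCH-1 cells exposed for 48hr to test drugs at 15 concentrations, co-dosed with a five-agent combination of auranofin, camptothecin, doxorubicin, rubitecan and topotecan.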

[4] = qHTS assay to identify small molecule inhibitors of chordoma cells - UCH-2 (AID 1259356); further: potency means the concentration at half of the fitted maximal effect

Q: For CCc1oc2ccccc2c1C(=O)c1cc(I)c(O)c(I)c1, which Potency [1] is on record?
A: inactive

Q: What about the outcome [2] of the same compound?
A: inactive

Q: What about the Potency [3] of the same compound?
A: inactive

Q: And the Potency [4]?
A: inactive

Q: Which Potency [1] does the source give for CCOC(=O)C(C#N)=C(c1ccccc1)c1ccccc1 here?
A: inactive

Q: What about the outcome [2] of the same compound?
A: inactive

Q: What about the Potency [3] of the same compound?
A: inactive

Q: What about the Potency [4] of the same compound?
A: inactive

Q: For Oc1ccc(Cl)cc1Cc1cc(Cl)ccc1O, which Potency [1] is on record?
A: inactive

Q: What about the outcome [2] of the same compound?
A: inactive

Q: What about the Potency [3] of the same compound?
A: inactive

Q: What about the Potency [4] of the same compound?
A: inactive

Q: With CCN(CC)CCNc1ccc(CO)c2sc3ccccc3c(=O)c12 as the compound, how does the Potency [1] read?
A: inactive

Q: What about the outcome [2] of the same compound?
A: inactive

Q: And the Potency [3]?
A: inactive

Q: And the Potency [4]?
A: 25.9 µM (active)

Q: What does the source list for c1ccc(-c2nc[nH]c2-c2ccccc2)cc1?
A: Potency [1]: inactive; outcome [2]: inactive; Potency [3]: inactive; Potency [4]: inactive

Q: Which results are given for COc1ccc(C(Cl)=C(c2ccc(OC)cc2)c2ccc(OC)cc2)cc1?
A: Potency [1]: inactive; outcome [2]: inactive; Potency [3]: inactive; Potency [4]: inactive

Q: Which Potency [1] does the source give for Nc1nc(Cl)nc2c1ncn2[C@@H]1O[C@H](CO)[C@@H](O)[C@@H]1F here?
A: inactive

Q: And the outcome [2]?
A: inactive

Q: And the Potency [3]?
A: inactive

Q: What about the Potency [4] of the same compound?
A: inactive

Q: With CCCCCCCCCCCCCC(=O)OC(C)C as the compound, how does the Potency [1] read?
A: inactive

Q: What about the outcome [2] of the same compound?
A: inactive

Q: And the Potency [3]?
A: inactive

Q: And the Potency [4]?
A: inactive

Q: Which Potency [1] does the source give for C#C[C@]1(O)CC[C@H]2[C@@H]3[C@H](C)CC4=C(CCC(=O)C4)[C@H]3CC[C@@]21C here?
A: inactive

Q: And the outcome [2]?
A: inactive

Q: And the Potency [3]?
A: inactive

Q: And the Potency [4]?
A: inactive

Q: Which Potency [1] does the source give for CC(=O)O[C@]1(C(C)=O)CC[C@H]2[C@@H]3C=C(Cl)C4=CC(=O)CC[C@]4(C)[C@H]3CC[C@@]21C here?
A: inactive

Q: What about the outcome [2] of the same compound?
A: inactive

Q: What about the Potency [3] of the same compound?
A: inactive

Q: What about the Potency [4] of the same compound?
A: inactive

Q: For O=C(NC1CCN(CCc2c[nH]c3ccccc23)CC1)c1ccccc1, which Potency [1] is on record?
A: inactive

Q: What about the outcome [2] of the same compound?
A: inactive

Q: And the Potency [3]?
A: inactive

Q: And the Potency [4]?
A: inactive

Q: Which Potency [1] does the source give for O=C1[C@H](CC[C@H](O)c2ccc(F)cc2)[C@@H](c2ccc(O)cc2)N1c1ccc(F)cc1 here?
A: inactive

Q: And the outcome [2]?
A: inactive

Q: What about the Potency [3] of the same compound?
A: inactive

Q: What about the Potency [4] of the same compound?
A: inactive

Q: For CN1CCN(C2=Nc3cc(F)ccc3Cc3ccccc32)CC1, which Potency [1] is on record?
A: inactive

Q: What about the outcome [2] of the same compound?
A: inactive

Q: What about the Potency [3] of the same compound?
A: inactive

Q: And the Potency [4]?
A: inactive

Q: With CN1CCc2cccc3c2[C@H]1Cc1ccc(O)c(O)c1-3 as the compound, how does the Potency [1] read?
A: inactive

Q: What about the outcome [2] of the same compound?
A: inactive

Q: What about the Potency [3] of the same compound?
A: inactive

Q: And the Potency [4]?
A: inactive

Q: Which results are given for Clc1cccc(C(c2ccc3nc[nH]c3c2)n2ccnc2)c1 (configuration not stated)?
A: Potency [1]: inactive; outcome [2]: inactive; Potency [3]: inactive; Potency [4]: inactive

Q: Which results are given for C[C@]12CCC(=O)C=C1C=C[C@@H]1[C@@H]2CC[C@@]2(C)[C@H]1CC[C@@]21CCC(=O)O1?
A: Potency [1]: inactive; outcome [2]: inactive; Potency [3]: inactive; Potency [4]: inactive

Q: Which results are given for O=C(Nc1ccccc1)OCC(CN1CCCCC1)OC(=O)Nc1ccccc1 (configuration not stated)?
A: Potency [1]: inactive; outcome [2]: inactive; Potency [3]: inactive; Potency [4]: inactive

Q: With CC(C)=CCOc1ccc(/C=C/C(=O)c2ccc(OCC=C(C)C)cc2OCC(=O)O)cc1 as the compound, how does the Potency [1] read?
A: inactive

Q: And the outcome [2]?
A: inactive

Q: What about the Potency [3] of the same compound?
A: inactive

Q: What about the Potency [4] of the same compound?
A: inactive

Q: Which Potency [1] does the source give for CCCCc1cc2ccccc2c(OCCN(C)C)n1 here?
A: inactive

Q: What about the outcome [2] of the same compound?
A: inactive

Q: What about the Potency [3] of the same compound?
A: inactive

Q: And the Potency [4]?
A: inactive

Q: With CO[C@]12C[C@@H](COC(=O)c3cncc(Br)c3)CN(C)[C@@H]1Cc1cn(C)c3cccc2c13 as the compound, how does the Potency [1] read?
A: inactive

Q: And the outcome [2]?
A: inactive

Q: What about the Potency [3] of the same compound?
A: inactive

Q: And the Potency [4]?
A: inactive

Q: Which Potency [1] does the source give for CC(C)n1c(/C=C/[C@@H](O)C[C@@H](O)CC(=O)O)c(-c2ccc(F)cc2)c2ccccc21 here?
A: inactive

Q: And the outcome [2]?
A: inactive

Q: What about the Potency [3] of the same compound?
A: inactive

Q: What about the Potency [4] of the same compound?
A: inactive

Q: With CCCCNc1ccc(C(=O)OCCOCCOCCOCCOCCOCCOCCOCCOCCOC)cc1 as the compound, how does the Potency [1] read?
A: inactive

Q: And the outcome [2]?
A: inactive

Q: What about the Potency [3] of the same compound?
A: inactive

Q: What about the Potency [4] of the same compound?
A: inactive

Q: With O=C(CN1CCN(Cc2ccc3c(c2)OCO3)CC1)N1c2ccccc2Sc2ccccc21 as the compound, how does the Potency [1] read?
A: inactive

Q: What about the outcome [2] of the same compound?
A: inactive

Q: And the Potency [3]?
A: inactive

Q: What about the Potency [4] of the same compound?
A: inactive

Q: Which Potency [1] does the source give for COc1ccc(CN(CCN(C)C)c2ncccn2)cc1 here?
A: inactive

Q: And the outcome [2]?
A: inactive

Q: What about the Potency [3] of the same compound?
A: inactive

Q: What about the Potency [4] of the same compound?
A: inactive

Q: Which results are given for Cc1ccc2c(Br)cc(Br)c(O)c2n1?
A: Potency [1]: inactive; outcome [2]: inactive; Potency [3]: inactive; Potency [4]: inactive

Q: With CCCCCCCCCCCCCCC[C@H](O)[C@@H](N)CO as the compound, how does the Potency [1] read?
A: inactive

Q: What about the outcome [2] of the same compound?
A: inactive

Q: What about the Potency [3] of the same compound?
A: inactive

Q: And the Potency [4]?
A: inactive

Q: For CCN1CCCC(OC(=O)C(c2ccccc2)c2ccccc2)C1 (configuration not stated), which Potency [1] is on record?
A: inactive

Q: And the outcome [2]?
A: inactive

Q: What about the Potency [3] of the same compound?
A: inactive

Q: What about the Potency [4] of the same compound?
A: inactive

Q: What does the source list for Cl/C(=C\n1cncn1)c1ccc(Cl)cc1Cl?
A: Potency [1]: inactive; outcome [2]: inactive; Potency [3]: inactive; Potency [4]: inactive

Q: Which results are given for CC(=O)O[C@]1(C(C)=O)CC[C@H]2[C@@H]3C=C(C)C4=CC(=O)CC[C@]4(C)[C@H]3CC[C@@]21C?
A: Potency [1]: inactive; outcome [2]: inactive; Potency [3]: inactive; Potency [4]: inactive

Q: With CCO[C@@H]1O[C@H](C(COCc2ccccc2)OCc2ccccc2)[C@H](OCc2ccccc2)[C@H]1O (some centres not stated) as the compound, how does the Potency [1] read?
A: inactive

Q: What about the outcome [2] of the same compound?
A: inactive

Q: And the Potency [3]?
A: inactive

Q: And the Potency [4]?
A: inactive

Q: For OC(C#CCN1CCCC1)(c1ccccc1)c1ccccc1, which Potency [1] is on record?
A: inactive

Q: What about the outcome [2] of the same compound?
A: inactive

Q: What about the Potency [3] of the same compound?
A: inactive

Q: What about the Potency [4] of the same compound?
A: inactive

Q: Which results are given for O=c1[nH]c(=O)n([C@H]2C[C@H](O)[C@@H](CO)O2)cc1F?
A: Potency [1]: inactive; outcome [2]: inactive; Potency [3]: inactive; Potency [4]: inactive

Q: Which Potency [1] does the source give for CO[C@H]1C=CO[C@@]2(C)Oc3c(C)c(O)c4c(O)c(c(/C=N/N5CCN(C)CC5)c(O)c4c3C2=O)NC(=O)/C(C)=C\C=C[C@H](C)[C@H](O)[C@@H](C)[C@@H](O)[C@@H](C)[C@H](OC(C)=O)[C@@H]1C here?
A: inactive

Q: And the outcome [2]?
A: inactive

Q: What about the Potency [3] of the same compound?
A: inactive

Q: What about the Potency [4] of the same compound?
A: inactive
